Sampled rows, rich in hits. Any-hit rate of the full collection: about 3.8%.
PAFAH2 FP inh – PAFAH2 enzyme inhibitors, primary screen, biochemical, fluorescence polarization, human. 340,000 tested, 0.99% active. Platelet-activating factor acetylhydrolase 2, cytoplasmic (Homo sapiens), Q99487. inhibition, % at 3.39 µM. recombinant PAFAH2, FP-rhodamine activity probe;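 active = inhibition above the mean over all tested compounds plus 3 SD, cut at about 30% in these data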;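 note: inhibitors block probe labeling of enzyme so polarization drops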
PAFAH1B3 inh – PAFAH1B3 enzyme inhibitors, primary screen, biochemical, fluorescence polarization, human | Platelet-activating factor acetylhydrolase IB subunit alpha1 (Homo sapiens), Q15102 | recombinant PAFAH1B3, FP-rhodamine probe | inhibition, % at 3.39 µM | 340,000 tested, 0.28% active;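 active = inhibition above the screen-wide average of all tested compounds plus 3 SD, cut at about 25% in these data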
PAFAH1B2 FP inh – PAFAH1B2 enzyme inhibitors, primary screen, biochemical, fluorescence polarization, human; Platelet-activating factor acetylhydrolase IB subunit alpha2 (Homo sapiens), P68402; recombinant PAFAH1B2, FP-rhodamine activity probe; inhibition, % at 3.39 µM; 340,000 tested, 1.2% active; AID 492953, 2010;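 active = inhibition above the mean of all tested compounds plus 3 SD, cut at about 24% in these data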
PfM18AAP inh-1 – PfM18AAP inhibitors, malaria aminopeptidase, primary screen, biochemical, QFRET, recombinant enzyme. M18 aspartyl aminopeptidase (Plasmodium falciparum 3D7). H-Glu-NHMec fluorogenic cleavage. inhibition, % at 7.35 µM. 290,000 tested, 1.2% active;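 active = inhibition above the campaign mean inhibition over all tested compounds plus 3 SD, cut at about 28% in these data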
pPAFAH FP inh – pPAFAH enzyme inhibitors, primary screen, biochemical, fluorescence polarization, human; Platelet-activating factor acetylhydrolase (Homo sapiens), Q13093; recombinant pPAFAH, FP-rhodamine probe fluorescence polarization; inhibition, % at 3.39 µM; 330,000 tested, 1.5% active; AID 463082, 2010;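 active = inhibition above the mean inhibition across the screen plus 3 SD, cut at about 25% in these data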;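 note: inhibitors block binding of the rhodamine activity-based probe so polarization drops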
Pemphigus Ab inh – inhibitors of pemphigus antibody binding to DSG3, primary screen, biochemical, bead-based, flow cytometry, scFv-GFP. AID 588358, 2011. binding (percent of control), % at 10 µM. 310,000 tested, 0.48% active. DSG3-coupled beads, scFv-anti-DSG3-GFP binding; active compounds read low. Desmoglein-3 (Homo sapiens), P32926;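 active = binding more than 3 SD below its plate's average and above zero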;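 note: hits lower antibody fragment binding to DSG3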
PfM18AAP inh-2 – PfM18AAP inhibitors, malaria aminopeptidase, confirmation, biochemical, QFRET, recombinant enzyme, triplicate | H-Glu-NHMec fluorogenic cleavage | inhibition, % at 7.35 µM | shares compounds with PfM18AAP inh-1 | 2,400 tested, 28% active;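 active = mean inhibition over replicate wells above the hit cutoff set for the earlier primary screen, cut at about 29% in these data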
CTSL1 counter – cathepsin L1 inhibitors, retest, confirmation, counter-screen for PFM18AAP inhibitor project, biochemical, QFRET, triplicate; inhibition, % at 5.96 µM; shares compounds with PfM18AAP inh-1; 2,400 tested, under 10 active; purified cathepsin L1, Z-Leu-Arg-MCA fluorescence;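 active = average inhibition across replicates above the hit cutoff set in the earlier primary screen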
Of the large screens only hits and unclear results are named; the others gave an inactive call (follow-up assays come after a bar, where shown).

CCCCn1c(=O)c2ccccc2n2c(=S)[nH]nc12	PfM18AAP inh-1 32 (no result: Pemphigus Ab inh) | PfM18AAP inh-2 inactive | CTSL1 counter inactive
CC(C)Cn1c(-c2ccccc2F)n[nH]c1=S	PfM18AAP inh-1 32.5 | PfM18AAP inh-2 inactive | CTSL1 counter inactive
CCOc1cc(C2C(C(=O)c3ccc(C)cc3)=C(C(=O)OC)Nc3nnnn32)ccc1O (centres undefined)	PfM18AAP inh-1 56.9 | PfM18AAP inh-2 inactive | CTSL1 counter inactive
CC(C)[C@H](NC(=O)c1nn(Cc2ccccc2)c(=O)c2ccccc12)C(=O)O	PfM18AAP inh-1 36.1 (no result: Pemphigus Ab inh) | PfM18AAP inh-2 inactive | CTSL1 counter inactive
Cc1cc(=S)[nH]c(=S)[nH]1	PfM18AAP inh-1 38 | PfM18AAP inh-2 inactive | CTSL1 counter inactive
COc1ccc2c3c(cccc13)C(=O)N(O)C2=O	none
COc1ccc(NS(=O)(=O)c2cccc(NC(=O)c3ccc(Cl)nc3)c2)cc1	none
CN(C)c1ccc(C(=O)OCC(=O)N2CCCC2)cc1	none
O=C1CC(c2ccco2)CC(O)=C1C=Nc1cc(Cl)ccc1O (centres undefined)	PfM18AAP inh-1 33.2, pPAFAH FP inh 33.9 | PfM18AAP inh-2 inactive | CTSL1 counter inactive
COc1ccccc1OCCSc1nc2ccccc2n1CC(=O)O	none (no result: PAFAH2 FP inh, PAFAH1B3 inh, PAFAH1B2 FP inh, PfM18AAP inh-1, pPAFAH FP inh)
CC(Sc1ccc(Cl)cc1)C(=O)Nc1ccc2c(c1)OCO2 (centres undefined)	none
CC(NC(=O)CNC(=O)c1ccco1)c1ccccc1 (centres undefined)	none
O=C(N/N=C/c1cccc(C(F)(F)F)c1)c1ccc(O)cc1	none
COC(=O)C1=C(C(C)=O)C(c2ccc(C)cc2)n2nnnc2N1 (centres undefined)	PfM18AAP inh-1 51.9 | PfM18AAP inh-2 inactive | CTSL1 counter inactive
Cc1ncc(CN2CCCC(C(=O)Nc3ccc(-n4ccnc4C)cc3)C2)cn1 (centres undefined)	none
COc1cc(NC(=O)CN2CCN(C(=O)c3ccco3)CC2)c(C)cc1[N+](=O)[O-]	none (no result: PAFAH2 FP inh, PAFAH1B3 inh, PAFAH1B2 FP inh, PfM18AAP inh-1, pPAFAH FP inh)
O=C(Nc1cc(Cl)ccc1N1CCCC1)C1=NN(c2ccccc2)C(=O)CC1	none (no result: Pemphigus Ab inh)
CC(C)N=c1scc(-c2cccs2)n1/N=C/c1ccc(O)c(O)c1O	PfM18AAP inh-1 39, pPAFAH FP inh 68 (no result: Pemphigus Ab inh) | PfM18AAP inh-2 inactive | CTSL1 counter inactive
Cc1ccc(NC(=O)c2cc(C)n(-c3ccccc3)c2C)cc1	none
CCn1c(SCC(=O)N/N=C(\C)c2ccncc2)nnc1-c1ccc(C)cc1	none (no result: PAFAH2 FP inh, PAFAH1B3 inh, PAFAH1B2 FP inh)
Cc1ccc2sc(NNC(=O)C3=COCCO3)nc2c1C	PfM18AAP inh-1 32 | PfM18AAP inh-2 inactive | CTSL1 counter inactive
Cc1ccc(C(=O)/C=C/c2cc(C#N)n(C)c2C)cc1	none
CC(=O)Nc1nc2cc3c(cc2s1)OCCO3	none
O=C(NNc1cccc(Cl)n1)Nc1ccc(F)cc1	PfM18AAP inh-1 52 | PfM18AAP inh-2 44 | CTSL1 counter inactive
COc1ccccc1NC(=O)C(=O)Nc1ccc2c(c1)N(C(=O)C1CC1)CCC2	none (no result: PfM18AAP inh-1, pPAFAH FP inh)
O=C(CCC(=O)N1CCN(c2ccc(O)cc2)CC1)c1ccc(Br)cc1	PfM18AAP inh-1 42.2 (no result: PAFAH2 FP inh, PAFAH1B3 inh, PAFAH1B2 FP inh, Pemphigus Ab inh) | PfM18AAP inh-2 inactive | CTSL1 counter inactive
Cn1c(NN)nc2sc3c(c2c1=O)CC(C)(C)OC3	none
CCS(=O)(=O)c1cc([N+](=O)[O-])c(Sc2ccccc2NC(C)=O)s1	PfM18AAP inh-1 35.4 | PfM18AAP inh-2 inactive | CTSL1 counter inactive
Cc1cc(NC(=O)CSc2nnc(-c3ccc([N+](=O)[O-])cc3)o2)no1	none
